# Measurements from PubChem BioAssay (NCI).
# This is part of a sample that, as a whole, favours compounds with a hit. Of some 79,000 tested, about 15% had one in any assay. Unmarked numbers belong to inactive results. Active and inactive are the calls of the source. No stated cut-off is given here; in the data, active means growth inhibition above about 70%; inactive means the rest.
# Key:
# [1] = NCI Yeast Anticancer Drug Screen. Data for the rad52 strain (AID 147);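 further: 0% = growth of vehicle-treated control cultures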; conditions: S. cerevisiae rad52 mutant growth inhibition, stronger effect = higher value
# Summary of the method: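 DNA repair-defective yeast; compound exposure; growth scored against vehicle controls.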
# [2] = NCI Yeast Anticancer Drug Screen. Data for the wt1 strain (AID 149);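 further: 0% = growth of vehicle-treated wt1 cultures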; conditions: S. cerevisiae wt1 strain (SPY 50644) growth inhibition, stronger effect = higher value
# Summary of the method: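 Compounds are added to wt1 yeast cultures. Growth is then measured. Inhibition is expressed relative to vehicle-treated controls.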
# [3] = NCI Yeast Anticancer Drug Screen. Data for the rad50EPP+ strain (AID 151);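 further: 0% = growth of vehicle-treated control cultures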; conditions: S. cerevisiae rad50 mutant strain, stronger effect = higher value
# Summary of the method: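 rad50EPP+ yeast treated with test compounds. Readout: growth vs vehicle control.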
# [4] = NCI Yeast Anticancer Drug Screen. Data for the rad50 strain (AID 155);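 further: 0% = growth of vehicle-only cultures of the same strain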; conditions: S. cerevisiae rad50 strain growth inhibition, stronger effect = higher value
# Summary of the method: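 Inhibition values express reduced yeast growth in compound-treated cultures relative to vehicle-treated controls.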
# [5] = NCI Yeast Anticancer Drug Screen. Data for the mec2-1 strain (AID 157); conditions: S. cerevisiae mec2-1 strain, stronger effect = higher value
# Summary of the method: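 Growth inhibition is read against vehicle-treated controls after compound exposure of the mec2-1 yeast strain, which is defective in DNA damage repair or cell cycle control.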
# [6] = NCI Yeast Anticancer Drug Screen. Data for the rad14 strain (AID 159);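 further: 0% = growth of vehicle-treated control cultures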; conditions: S. cerevisiae rad14 strain growth inhibition, stronger effect = higher value
# Summary of the method: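 A mutant yeast strain defective in DNA damage repair is treated with compound; inhibition of its growth is scored against untreated, vehicle-exposed cultures.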
# [7] = NCI Yeast Anticancer Drug Screen. Data for the sgs1 mgt1 strain (AID 161);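 further: 0% = growth of cultures given vehicle only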; conditions: S. cerevisiae sgs1 mgt1 strain, stronger effect = higher value
# Summary of the method: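 Percent growth inhibition was derived by comparing compound-exposed mutant yeast with vehicle-exposed cultures. The strain carries alterations in DNA damage repair.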
# [8] = NCI Yeast Anticancer Drug Screen. Data for the CLN2oe strain (AID 163);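 further: 0% = growth of vehicle-only control cultures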; conditions: S. cerevisiae CLN2oe strain, stronger effect = higher value
# Summary of the method: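 Compound-treated yeast; growth vs vehicle ctrl = % inhibition. Genetically altered strain (cell-cycle control).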
# [9] = NCI Yeast Anticancer Drug Screen. Data for the cln2 rad14 strain (AID 165);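 further: 0% = growth equal to vehicle treated cultures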; conditions: S. cerevisiae cln2 rad14 strain, stronger effect = higher value
# Summary of the method: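 Growth inhibition, relative to vehicle-treated controls, is the read-out. The test organism is a yeast strain with defined genetic alterations, cln2 rad14.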
# [10] = NCI Yeast Anticancer Drug Screen. Data for the bub3 strain (AID 167); conditions: S. cerevisiae bub3 mutant strain, stronger effect = higher value
# Summary of the method: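 Steps: expose the mutant yeast strain to compound; grow alongside vehicle-treated cultures; measure growth; express inhibition against the vehicle cultures.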
# [11] = NCI Yeast Anticancer Drug Screen. Data for the wt2 strain (AID 169);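 further: 0% = growth of vehicle-treated yeast cultures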; conditions: S. cerevisiae wt2 strain growth inhibition, stronger effect = higher value
# Summary of the method: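 Compound exposure of yeast; growth compared with vehicle controls; inhibition reported.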
# [12] = NCI Yeast Anticancer Drug Screen. Data for the mlh1 strain (AID 171);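 further: 0% = growth of vehicle-treated control cultures of the same strain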; conditions: S. cerevisiae mlh1 strain growth inhibition, stronger effect = higher value
# Summary of the method: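 Compounds are applied to a genetically altered yeast strain, and its growth is compared with that of vehicle-treated cultures to give percent inhibition.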
# [13] = NCI Yeast Anticancer Drug Screen. Data for the sgs1 strain (AID 173);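 further: 0% = growth of vehicle-only control cultures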; conditions: S. cerevisiae sgs1 mutant, stronger effect = higher value
# Summary of the method: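 Compounds applied to genetically altered yeast; growth compared with vehicle-treated cultures to give % inhibition.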
# [14] = NCI Yeast Anticancer Drug Screen. Data for the mlh1 rad18 strain (AID 175); conditions: S. cerevisiae mlh1 rad18 strain growth inhibition, stronger effect = higher value
# Summary of the method: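 Cells of a genetically altered yeast strain, deficient in DNA damage repair, were treated with compound. Their growth was then compared with that of vehicle-treated cultures to give inhibition.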
# [15] = NCI Yeast Anticancer Drug Screen. Data for the rad18 strain (AID 177); conditions: S. cerevisiae rad18 mutant growth inhibition, stronger effect = higher value
# Summary of the method: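 Compounds are applied to a repair-deficient yeast strain, and growth is compared with that of vehicle-treated cultures to give percent inhibition.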
# [16] = at 5.0 µM (retest, dose inferred, filed as 0.5)
# [17] = at 50.0 µM (retest, dose inferred, filed as 5.0)
compound,measurement,setting,value
C/C1=C/C2OC(=O)C3(C)C2C(CC2(C)OC1=CC2=O)OC3(O)C(C)C (stereo not drawn),growth inhibition,[1]; at 1.2 µM,-27%
same,growth inhibition,[1]; at 3.7 µM,-33%
same,growth inhibition,[1]; at 11.0 µM,-32%
same,growth inhibition,[1]; at 33.0 µM,-60%
same,growth inhibition,[1]; at 100.0 µM,-39%
same,growth inhibition,[2]; at 1.2 µM,-23%
same,growth inhibition,[2]; at 3.7 µM,-29%
same,growth inhibition,[2]; at 11.0 µM,-42%
same,growth inhibition,[2]; at 33.0 µM,-16%
same,growth inhibition,[2]; at 100.0 µM,-33%
same,growth inhibition,[3]; at 1.2 µM,-9%
same,growth inhibition,[3]; at 3.7 µM,-1%
same,growth inhibition,[3]; at 11.0 µM,32%
same,growth inhibition,[3]; at 33.0 µM,72% (active)
same,growth inhibition,[3]; at 100.0 µM,91% (active)
same,growth inhibition,[4]; at 1.2 µM,-25%
same,growth inhibition,[4]; at 3.7 µM,-29%
same,growth inhibition,[4]; [16],16%
same,growth inhibition,[4]; at 11.0 µM,-38%
same,growth inhibition,[4]; at 33.0 µM,-57%
same,growth inhibition,[4]; [17],21%
same,growth inhibition,[4]; at 50.0 µM,6.75%
same,growth inhibition,[4]; at 100.0 µM,-47%
same,growth inhibition,[5]; at 1.2 µM,-16%
same,growth inhibition,[5]; at 3.7 µM,-27%
same,growth inhibition,[5]; [16],18%
same,growth inhibition,[5]; at 11.0 µM,-27%
same,growth inhibition,[5]; at 33.0 µM,-18%
same,growth inhibition,[5]; [17],24%
same,growth inhibition,[5]; at 50.0 µM,-27.4%
same,growth inhibition,[5]; at 100.0 µM,-24%
same,growth inhibition,[6]; at 1.2 µM,-27%
same,growth inhibition,[6]; at 3.7 µM,-20%
same,growth inhibition,[6]; at 11.0 µM,-34%
same,growth inhibition,[6]; at 33.0 µM,-39%
same,growth inhibition,[6]; at 100.0 µM,-16%
same,growth inhibition,[7]; [16],21%
same,growth inhibition,[7]; [17],87% (active)
same,growth inhibition,[7]; at 50.0 µM,82.4% (active)
same,growth inhibition,[8]; at 1.2 µM,4%
same,growth inhibition,[8]; at 3.7 µM,22%
same,growth inhibition,[8]; at 11.0 µM,13%
same,growth inhibition,[8]; at 33.0 µM,0%
same,growth inhibition,[8]; at 100.0 µM,10%
same,growth inhibition,[9]; [16],27%
same,growth inhibition,[9]; [17],29%
same,growth inhibition,[9]; at 50.0 µM,7.4%
same,growth inhibition,[10]; at 1.2 µM,-8%
same,growth inhibition,[10]; at 3.7 µM,-19%
same,growth inhibition,[10]; [16],22%
same,growth inhibition,[10]; at 11.0 µM,-20%
same,growth inhibition,[10]; at 33.0 µM,-35%
same,growth inhibition,[10]; [17],16%
same,growth inhibition,[10]; at 50.0 µM,-16.7%
same,growth inhibition,[10]; at 100.0 µM,-28%
same,growth inhibition,[11]; at 1.2 µM,8%
same,growth inhibition,[11]; at 3.7 µM,21%
same,growth inhibition,[11]; at 11.0 µM,27%
same,growth inhibition,[11]; at 33.0 µM,79% (active)
same,growth inhibition,[11]; at 100.0 µM,91% (active)
same,growth inhibition,[12]; at 1.2 µM,21%
same,growth inhibition,[12]; at 3.7 µM,5%
same,growth inhibition,[12]; at 11.0 µM,31%
same,growth inhibition,[12]; at 33.0 µM,60%
same,growth inhibition,[12]; at 100.0 µM,90% (active)
same,growth inhibition,[13]; at 1.2 µM,5%
same,growth inhibition,[13]; at 3.7 µM,-1%
same,growth inhibition,[13]; at 11.0 µM,26%
same,growth inhibition,[13]; at 33.0 µM,72% (active)
same,growth inhibition,[13]; at 100.0 µM,92% (active)
same,growth inhibition,[14]; [16],24%
same,growth inhibition,[14]; [17],32%
same,growth inhibition,[14]; at 50.0 µM,-6.1%
same,growth inhibition,[15]; at 1.2 µM,-6%
same,growth inhibition,[15]; at 3.7 µM,-33%
same,growth inhibition,[15]; at 11.0 µM,-38%
same,growth inhibition,[15]; at 33.0 µM,-44%
same,growth inhibition,[15]; at 100.0 µM,-37%
CC(C)OC(=O)NNc1cc(Cl)ccc1Cl,growth inhibition,[1]; at 1.2 µM,0%
same,growth inhibition,[1]; at 3.7 µM,18%
same,growth inhibition,[1]; at 11.0 µM,41%
same,growth inhibition,[1]; at 33.0 µM,38%
same,growth inhibition,[1]; at 100.0 µM,66%
same,growth inhibition,[2]; at 1.2 µM,-2%
same,growth inhibition,[2]; at 3.7 µM,5%
same,growth inhibition,[2]; at 11.0 µM,29%
same,growth inhibition,[2]; at 33.0 µM,34%
same,growth inhibition,[2]; at 100.0 µM,31%
same,growth inhibition,[3]; at 1.2 µM,20%
same,growth inhibition,[3]; at 3.7 µM,27%
same,growth inhibition,[3]; at 11.0 µM,60%
same,growth inhibition,[3]; at 33.0 µM,72% (active)
same,growth inhibition,[3]; at 100.0 µM,88% (active)
same,growth inhibition,[4]; at 1.2 µM,-3%
same,growth inhibition,[4]; at 3.7 µM,22%
same,growth inhibition,[4]; [16],19%
same,growth inhibition,[4]; at 11.0 µM,41%
same,growth inhibition,[4]; at 33.0 µM,36%
same,growth inhibition,[4]; [17],44%
same,growth inhibition,[4]; at 50.0 µM,38%
same,growth inhibition,[4]; at 100.0 µM,87% (active)
same,growth inhibition,[5]; at 1.2 µM,-4%
same,growth inhibition,[5]; at 3.7 µM,8%
same,growth inhibition,[5]; [16],9%
same,growth inhibition,[5]; at 11.0 µM,34%
same,growth inhibition,[5]; at 33.0 µM,33%
same,growth inhibition,[5]; [17],20%
same,growth inhibition,[5]; at 50.0 µM,36.4%
